# From PubChem BioAssay
# A selection: hits, their analogues and other compounds. The true share with any hit is near 3.8%.
# ATXN2 expr inh = Primary qHTS for Inhibitors of ATXN expression; Potency, µM (doses to about 57 µM), for inactives: top-dose activity change, negative = inhibition, usual class: inhibitors; 360,000 compounds, 0.72% hits; HEK-293 ATXN2-luciferase reporter, luminescence, 24 h; AID 1745845, 2022; note: % is set by controls: 0 for no effect and ±100 for the full control effect; nearly all actives have a fitted effect of over 55% in size
#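 qHTS (up to 57 uM final) was run with 24 h compound exposure of reporter cells at 37 °C. Each well was multiplexed: SteadyGlo luminescence measured ATXN2-luciferase expression after a fluorogenic Gly-Phe-AFC viability readout (25 uM final).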
# S2 tox = Viability Counterscreen for Primary qHTS for Inhibitors of ATXN expression | S2 cells (HEK-293 line with an ATXN2-luciferase reporter) viability, CellTiter-Fluor protease fluorescence, 24 h | 400,000 compounds, 0.49% hits | Potency, µM (series often up to 56.7 µM), most hits filed as cytotoxic; note: nearly all actives have a fitted effect of over 40% in size
# HT1080 IDH1KD tx = qHTS for induction of synthetic lethality in tumor cells producing 2HG: qHTS for the HT-1080-IDH1KD cell line; HT-1080 IDH1 knockdown viability, ATP luminescence, 48 h; Potency, µM (doses to about 46.1 µM), without a hit: top-dose activity, negative = toxicity, actives largely listed as cytotoxic; 360,000 compounds, 2% hits;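 note: 0% = DMSO wells and -100% = cell-free medium wells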
#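 Assay cells: HT-1080 with IDH1 knockdown, 750 per well, RPMI/5% FBS. Exposure: 48 h at 37 °C following 2 h pre-incubation. Read: CellTiter-Glo luminescence; fitted concentration-response, curve class assigned.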
# HepG2 tox = qHTS for Inhibitors of TGF-b: Cytotox Counterscreen. HepG2 CAGA-GFP viability, ATP luminescence, 18 h. Potency, µM (top dose mostly 46.1 µM), for inactives: at the highest dose activity change, negative = cytotoxicity, actives largely listed as cytotoxic. 410,000 compounds, 0.76% hits. AID 588856, 2011
#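 CellTiter-Glo luminescence gave cytotoxicity after 18 hours at 37 degrees C. The cells were HepG2 CAGA-GFP in 1% FBS DMEM, stimulated with 500 pg/mL TGF-beta after compound addition. %Activity was normalised to no-cell wells (complete cell-killing) and DMSO (no toxicity), and curves were fitted and classified.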
# HT1080NT lethal = qHTS for induction of synthetic lethality in tumor cells producing 2HG: qHTS for the HT-1080-NT fibrosarcoma cell line | HT-1080-NT fibrosarcoma viability, CellTiter-Glo ATP luminescence, 48 h | Potency, µM (top dose mostly 46.1 µM), inactives show at the highest dose activity, negative = less viability, actives largely listed as cytotoxic | 360,000 compounds, 1.6% hits;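 note: NT is the 2HG producing partner of a matched IDH1 knockdown line; 0% = DMSO-treated cells and -100% = media-only wells without cells; nearly all actives have a fitted effect of over 55% in size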
#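 Viability of the 2HG-overproducing fibrosarcoma line after 48 hours of compound exposure at 37 degrees C was determined by luminescence with CellTiter-Glo, and concentration-effect curves were then fitted and categorized.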
# TGFb inhibitor = qHTS for Inhibitors of TGF-b. HepG2 CAGA-GFP TGF-b/SMAD3 reporter, GFP fluorescence, 18 h; TGF-beta stimulated, 500 pg/mL final. Potency, µM (highest dose often 46.1 µM), without a hit: at the highest dose activity, negative = inhibition, most hits filed as inhibitors. 410,000 compounds, 1.2% hits. AID 588855, 2011; note: % is set by controls: 0 for no effect and ±100 for the full control effect; nearly all actives have a fitted effect of over 65% in size
#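 Per well, imaged GFP fluorescence of HEPG2 CAGA-GFP cells gives the signal; cells get compound, then TGF-beta (500 pg/mL final), 18 h at 37 degrees C; %Activity versus -TGF-beta and +DMSO controls.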
# An asterisk follows results filed as active; i = inactive; ? = inconclusive; . = no result given; ! = not active in a repeat; [ ] = another dose, or the depositor's remark. Calls come from the whole dose curve; as a rule, active = well fitted curve in the direction sought with a large enough effect; inconclusive = small, poorly fitted or top-dose-only effect, or another doubt; inactive = no such curve, though single readings can be large; an effect the other way counts as inactive or inconclusive. Potency is the fitted concentration of half-maximal effect.
SMILES,ATXN2 expr inh,S2 tox,HT1080 IDH1KD tx,HepG2 tox,HT1080NT lethal,TGFb inhibitor
CCCCCCCCCCCCCCCCCC(=O)[O][Al],.,i,.,.,.,.
COc1ccccc1Cc1c(-c2ccc(C)cc2)nc2ccc(Cl)cn12,45%,?,-18%,0%,-20%,-47%
CCCNC(=O)Cn1c(SCc2ccccc2C)nc2ccncc21,.,.,.,-6%,.,7%
COc1cccc(Nc2nc(-c3ccccc3)c3cc(C)ccc3n2)c1,.,.,.,-19%,.,-29%
CC1CC1C(=O)N1CCN(S(=O)(=O)c2cc(C(F)(F)F)cc(C(F)(F)F)c2)CC1 (stereo not drawn),?,i,-13%,-46%,-1%[9.24 µM],14µM*
Cc1cc(S(=O)(=O)C(CNC(=O)COc2ccc(Cl)cc2)c2cccs2)ccc1F (stereo not drawn),.,.,.,-7%,.,-4%
COc1cc2c(NC3CCN(C)CC3)nc(N3CCCN(C)CC3)nc2cc1OCCCCN,.,.,.,-14%,.,?
O=C(NCc1cccnc1)/C(=C/c1ccc(-c2cccc(C(F)(F)F)c2)o1)NC(=O)c1ccccc1,-10%,i,-28%,-11%,-15%,?
CCN(CC)/[N+]([O-])=N/Oc1cc(O/N=[N+](\[O-])N(C)C)c([N+](=O)[O-])cc1[N+](=O)[O-],.,.,.,10µM*,.,6.3µM*
O=C(O)c1ccc(S(=O)(=O)/N=C2\C=C(Nc3ccccc3F)C(=O)c3ccccc32)cc1,7.9µM*,7.9µM*,8.2µM*,4.5µM*,?,3.2µM*
O=C(CCC(=O)N1CC2CCCN2c2ccccc21)NCc1ccc(Cl)cc1 (stereo not drawn),17%,i,.,-7%,.,-4%
COc1cccc(CC(=O)OCC(=O)NCCc2ccc(F)cc2)c1,10%,i,6%,3%,1%,-1%
COCCC1CCCCN1Cc1nc(N2CCCCC2)c2cc(OC)c(OC)cc2n1 (stereo not drawn),.,i,.,.,.,.
COc1ccc(CN2CC[C@H]3C=CC[C@@H](C(=O)Nc4ccc(Cl)c(C(F)(F)F)c4)[C@H]3C2=O)cc1OC,-19%,?,-11%,-14%,-9%,11µM*!
COc1ccc(OC)c(/C=C(/C#N)c2nc(-c3ccc(-c4ccccc4)cc3)cs2)c1,.,.,.,-2%,.,39%
COc1ccc(OC)c(C(=O)N2CCOc3ccc(C(C)(O)CN(C)C)cc3C2)c1 (stereo not drawn),.,i,.,.,.,.
COc1ccc(NC(=O)C2(C)Cc3c(-c4cccc(C(N)=O)c4)ccnc3O2)cn1 (stereo not drawn),5%,?,4.6µM*,-4%,?,4%
Cc1ccc(-c2nc(Nc3cccc(O)c3)c3ccccc3n2)cc1,-30%,i,-28%,-71%,?,?
COc1cccc(CNc2nc3cc(-c4ccc(F)cc4)sc3c(=O)n2C)c1OC,-6%,i,?,-26%,-13%,-2%
CCCNC(=O)[C@H]1O[C@H]1C(=O)N[C@H](C(=O)N1CCC[C@@H]1C(=O)OC)C(C)CC (stereo partly drawn),22µM*,.,.,.,.,.
FC(F)(F)c1ccc(C2[C@H]3CN(Cc4cccnc4)[C@H](c4ccccc4)C34CC2(c2cccnc2)C4)cc1 (stereo partly drawn),?,?,?,-105%,?,8.9µM*
COc1ccc(C(NC(C)=O)c2ccc3cccnc3c2O)c(OC)c1 (stereo not drawn),1.8µM*,?,6.5µM*,-7%,?,-13%
CCOc1ccccc1CN1CCN(CC2CC2)CC1CCO (stereo not drawn),12%,i,0%,0%,0%,3%
O=C(CC1SC(=Nc2ccccc2)N(CCc2c[nH]c3ccccc23)C1=O)Nc1ccccc1F (stereo not drawn),-30%,i,21µM*,-24%,?,?
CCOC(=O)c1c(C)oc2c(F)c(F)c(F)c(F)c2c1=O,32µM*,?,?,-6%,?,-25%
SMILES,ATXN2 expr inh,S2 tox,HT1080 IDH1KD tx,HepG2 tox,HT1080NT lethal,TGFb inhibitor
COc1cc(NS(=O)(=O)c2ccc(OC)c(C)c2C)c(OC)cc1Cl,?,i,2.3µM*,-15%,2.3µM*,?
CC(C)n1cc(CN2CCC(C(=O)Nc3cccc(-c4cscn4)c3)CC2)cn1,9%,i,-18%,-4%,-2%,8%
O=C(Nc1ccc2c(c1)OCCO2)C(c1ccc(C(F)(F)F)cc1)n1c(=O)c(-c2cc3ccccc3[nH]2)nc2ccccc21 (stereo not drawn),.,.,16µM*,.,?,.
O=C(CCCN1C(=O)/C(=C/c2cccs2)SC1=S)Nc1cccc(O)c1,22%,?,16µM*,-37%,?,?
CN(C)CCNc1ccc(CO)c2sc3ccc(O)cc3c(=O)c12,2.7µM*,19µM*,16µM*,-24%,?,14µM*
CCOc1ccccc1N1CC(c2nc3ccccc3n2CCOc2ccccc2)CC1=O (stereo not drawn),0%,?,.,-45%,.,?
N[C@@H](C(=O)N[C@@H]1C(=O)N2C(C(=O)O)=C(CSc3cn[nH]n3)CS[C@H]12)c1ccc(O)cc1,.,i,.,.,.,.
C=CCN(C(=O)CSc1nc2c(sc3ccccc32)c(=O)n1CCN(CC)CC)c1ccccc1,?,?,?,-21%,?,18µM*
COc1cc(-c2coc3c(C(=O)NCc4ccc(C(F)(F)F)cc4)cccc23)ccc1O,?,?,26µM*,-29%,?,?
COc1cc(OC)c(OC)cc1CN1CCOc2ccc(CN3C[C@@H](C)O[C@@H](C)C3)cc2C1,.,i,.,.,.,.
CCc1ccc(NC(=O)C2=CC(c3cccs3)=NS(=O)(=O)N2C)cc1,-2%,i,-4%,-26%,-3%,13µM*!
COc1cc(OC)cc(-c2cc3nc(C)c(CCC(=O)NCc4ccccc4)c(C)n3n2)c1,8.9µM*,?,-17%,8%,-19%,-26%
CCOC(=O)c1ccc(NC(=O)Cn2ncc(Cl)c(Cl)c2=O)cc1,?,?,4.6µM*,16µM*,16µM*,?
NC(=O)c1sc2nc3c(c(-c4ccco4)c2c1N)CCCC3,.,i,5%,-21%,8%,?
